# Source: PubChem
# ATXN2 expr inh = reduces ATXN2 reporter expression in HEK-293 cells | HEK-293 ATXN2-luciferase reporter, luminescence, 24 h | Potency, µM (titrated, usually from 57 µM), for the others: at the highest dose activity change, negative = inhibition, usual class: inhibitors | 360,000 tested, 0.72% active | AID 1745845; note: % is set by controls: 0 for no effect and ±100 for the full control effect; nearly all actives have a fitted effect of over 55% in size
#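 qHTS (up to 57 uM final) was run with 24 h compound exposure of reporter cells at 37 °C. Each well was multiplexed: SteadyGlo luminescence measured ATXN2-luciferase expression after a fluorogenic Gly-Phe-AFC viability readout (25 uM final).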
# S2 tox = viability counter-screen for ATXN expression inhibitors; Potency, µM (highest dose often 56.7 µM), actives largely listed as cytotoxic; 400,000 tested, 0.49% active; AID 651635; S2 cells (HEK-293 line with an ATXN2-luciferase reporter) viability, CellTiter-Fluor protease fluorescence, 24 h; note: nearly all actives have a fitted effect of over 40% in size
# HT1080 IDH1KD tx = toxicity to HT-1080 IDH1 knockdown cells (counter line); AID 686971; HT-1080 IDH1 knockdown viability, ATP luminescence, 48 h; 360,000 tested, 2% active; Potency, µM (top dose mostly 46.1 µM), inactives show at the top dose activity, negative = toxicity, hits mostly cytotoxic;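 note: 0% = DMSO wells and -100% = cell-free medium wells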
#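 Cytotoxicity counter-line: IDH1KD HT-1080, 48 h, CellTiter-Glo. Curves classed by r2, magnitude and activity.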
# HT1080-NT tox = kills 2HG-producing HT-1080-NT fibrosarcoma cells. Potency, µM (highest dose often 46.1 µM), without a hit: at the highest dose activity, negative = less viability, most hits filed as cytotoxic. 360,000 tested, 1.6% active. HT-1080-NT fibrosarcoma viability, CellTiter-Glo ATP luminescence, 48 h. AID 686970;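 note: NT is the 2HG producing partner of a matched IDH1 knockdown line; 0% = DMSO-treated cells and -100% = media-only wells without cells; nearly all actives have a fitted effect of over 55% in size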
#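 750 cells/well, RPMI + 5% FBS; 2 h settle, compound pin-transfer, 48 h at 37 degrees C. CellTiter-Glo 10 min RT, luminescence. Normalized to DMSO and media-only wells.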
# KB-3-1 tox = KB-3-1 parental cell cytotoxicity. AID 1347075. 400,000 tested, 1.4% active. KB-3-1 viability, CellTiter-Glo ATP luminescence, 72 h. Potency, µM (top dose mostly 46.1 µM), hits mostly cytotoxic; note: % is set by controls: 0 for no effect and ±100 for the full control effect; nearly all actives have a fitted effect of over 60% in size
#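 Using CellTiter-Glo luminescence, growth of non-resistant KB-3-1 adenocarcinoma cells is assessed 72 h after pin-tool compound addition at 37 °C. Normalized responses across the concentration series yield fitted curves.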
# KB-V1 MDR tox = kills drug-selected multidrug resistant KB-V1 cells; KB-V1 MDR cells viability, CellTiter-Glo, 72 h; Potency, µM (series often up to 46.1 µM), most hits filed as cytotoxic; 400,000 tested, 3.4% active; AID 1347076; note: % is set by controls: 0 for no effect and ±100 for the full control effect; nearly all actives have a fitted effect of over 60% in size
#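 KB-V1, DMEM (no phenol red) + 10% FBS; cpd pin-transferred, titration series; 72 h, 37 degrees C; CellTiter-Glo, luminescence. Data normalized, curve-fit.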
# * = called active by the depositor; i = inactive; ? = inconclusive; . = not tested or not shown; ! = not confirmed by another sample; [ ] = another dose, or the depositor's remark. Rows were chosen to be rich in hits. Some 6.2% of all compounds tested hit in one or more screens of this group. Calls come from the whole dose curve; as a rule, active = well fitted curve in the direction sought with a large enough effect; inconclusive = small, poorly fitted or top-dose-only effect, or another doubt; inactive = no such curve, though single readings can be large; an effect the other way counts as inactive or inconclusive. Potency is the fitted concentration of half-maximal effect.
SMILES,ATXN2 expr inh,S2 tox,HT1080 IDH1KD tx,HT1080-NT tox,KB-3-1 tox,KB-V1 MDR tox
CN(c1ccccc1)c1ncccn1,-13.5%,i,0.0%,11.5%,i,i
Cc1ccc(Cn2nnc(C(=O)Nc3cccc(C)c3C)c2N)cc1,-12.4%,i,-18.5%,-10.3%,i,14.6µM*
COc1ccc(-n2c(/C=C(\C)O)nc(=O)c3c(C)cc(C)nc32)cc1,4.7%,i,3.8%,-1.4%,i,7.31µM*
Cc1nn(-c2ccccc2)c(Cl)c1C(=O)NCc1cccs1,7.5%,i,27.1%,14.4%,i,14.6µM*
O=C(CCCCCn1c(=S)[nH]c2cc3c(cc2c1=O)OCO3)N1CCN(C2CCCCC2)CC1,?,?,-0.2%,-3.9%,i,20.6µM*
COc1ccc(NC(=O)CN(C)C(=O)c2ccc3ccccc3c2)cc1,1.6%,i,0.3%,-9.2%,i,i
COc1ccc(C2CC(=O)N(CC(=O)Nc3cccc(C)c3C)c3ccccc3S2)cc1OC (stereo not drawn),-10.9%,?,.,.,i,?
O=c1[nH]ncc(N/N=C\c2ccncc2)c1Cl,9.2%,i,2.2%,5.6%,i,20.6µM*
Cc1nc(Nc2nc(CSc3nc4ccccc4[nH]3)cc(=O)[nH]2)nc2ccccc12,-4.3%,?,4.61µM*,4.11µM*,?,i
COC(=O)C(=Cc1ccccc1[N+](=O)[O-])C(=O)OC,.,15.8µM*,0.0%,?,i,i
COc1ccc(NS(=O)(=O)c2ccc(-c3coc(C)n3)cc2)cc1OC,-35.9%,i,0.5%,2.9%,?,i
O=C(NCCN1C(=O)S/C(=C\c2ccc(OC(F)F)cc2)C1=O)C1=COCCO1,8.1%,i,?,?,?,?
CC1=NN(C(N)=S)C(=O)C1N=Nc1cccc(Cl)c1 (stereo not drawn),37.5%,?,-19.4%,-14.3%,i,i
CCCc1cc(C(=O)N/N=C/c2ccc(CC)s2)c2ccccc2n1,?,?,3.66µM*,?,?,5.8µM*
CCn1nc(C)c(CN2Cc3ccccc3OC(c3ccccc3OC)C2)c1C (stereo not drawn),.,i,.,.,.,.
CC(/C=C/c1ccco1)=N\NC(=O)c1cccc(Cl)c1,-8.6%,i,?,-22.4%,i,?
CCOC1=C2CN(S(=O)(=O)c3ccc(C)cc3)C(c3cccc(Cl)c3)CC2N(S(=O)(=O)c2ccc(C)cc2)C(c2ccncc2)C1 (stereo not drawn),.,.,-5.2%,0.9%,?,?
COc1ccc(N2CCN(Cc3nc4scc(-c5ccccc5)c4c(=O)[nH]3)CC2)cc1,-14.2%,i,-1.8%,-1.0%,i,i
CN(C(=O)c1cccc(NC(=O)Cc2ccc(NC(=O)C3CCCN(C(=O)CCc4ccccc4)C3)cc2)c1)C1CCCCC1 (stereo not drawn),?,.,-26.2%,-20.7%,?,i
O=C1C=C(N2CCCCC2)c2ccccc2C1=O,29.9µM*,.,5.8µM*,6.51µM*,11.6µM*,10.3µM*
Cc1cc(C(=O)Nc2ccccc2-c2nc(CNC(=O)c3cscn3)c(C)o2)c(C)o1,.,i,.,.,.,.
CN(C)c1ccc(/C=C/c2ccc3ccccc3n2)cc1,.,.,?,?,8.2µM*!,7.31µM*!
Cn1cnc([N+](=O)[O-])c1NC(C)(C)C,-5.3%,i,10.1%,20.7%,i,?
COCCNc1nc(NCc2ccccc2OC)c2sccc2n1,?,?,?,?,i,?
Cn1cnnc1Sc1ccc(CN2CCOc3ccc(C4=CCCCC4)cc3C2)o1,.,i,.,.,.,.
SMILES,ATXN2 expr inh,S2 tox,HT1080 IDH1KD tx,HT1080-NT tox,KB-3-1 tox,KB-V1 MDR tox
O=C(c1ccco1)N(Cc1cc2cc3c(cc2nc1N1CCOCC1)CCC3)CC1CCCO1 (stereo not drawn),.,i,.,.,.,.
COc1ccc(-c2[nH]ncc2/C=C(/C#N)C(=O)NC2CCCCCC2)cc1,?,?,?,18.4µM*,?,i
Clc1ccccc1OCCn1cnc2ccccc21,23.0%,i,3.2%,9.0%,i,20.6µM*
O=[N+]([O-])c1ccc(NC(=S)NCCc2ccccc2)cc1,21.1%[11.3 µM],i,?,?,?,?
Cc1cc(C(=O)CSc2nnnn2-c2ccccc2)c(C)n1-c1ccc2c(c1)OCO2,-7.3%,i,-20.1%,-9.8%,?,7.31µM*
CCN1CCN(CCCNC(=O)c2cc3c(s2)-c2ccccc2OC3)CC1,?,i,?,?,i,?
O=C(CCl)Nc1ccc(N2CCCCCC2)cc1,?,?,18.4µM*,23.1µM*,?,i
Cc1cc(C)cc(NS(=O)(=O)c2ccc(N3CCCCS3(=O)=O)cc2)c1,-24.3%,i,.,.,i,?
CCCS(=O)(=O)NCc1c(C)ncc2c1CCN(C(=O)/C=C/c1ccc(F)cc1F)C2,.,i,.,.,.,.
Cn1c(SCc2cc(=O)n3cc(Br)ccc3n2)nnc1C1COc2ccccc2O1 (stereo not drawn),1.3%,i,8.7%,0.5%,i,11.6µM*
O=C(NNC(=S)Nc1ccc(Br)cc1)c1ccc(N2CCOCC2)c([N+](=O)[O-])c1,-7.1%,i,-2.7%,-5.3%,i,i
CCc1ccc(/C=N/NC(=O)c2cc(-c3ccncc3)nc3ccccc23)s1,-10.9%,i,?,?,4.61µM*,i
CC(=O)c1ccc(-c2cnc3c(NC=O)cc(-c4ccc(S(C)(=O)=O)cc4)cn23)cc1,-5.2%,?,6.51µM*,?,i,i
COc1ccc(C(=O)Nc2ccc3c4c(cccc24)CC3)cc1,26.4%,?,?,-15.5%,i,13µM*
N#Cc1c(-c2ccc(Cl)cc2)c(-c2ccc(Cl)cc2)nn(CCOC(=O)CCC(=O)O)c1=O,-10.0%,?,7.31µM*,5.17µM*,2.31µM*,7.31µM*
CCN(CC)CCCNC(=O)c1nn(-c2ccc(OC)cc2)c(=O)c2c1c1ccccc1n2C,3.7%,i,.,.,i,i
N#CC(c1cccc(Cl)c1)c1ccc2c(C(F)(F)F)cc(C(F)(F)F)nc2n1 (stereo not drawn),2.51µM*,5.62µM*,?,9.2µM*,?,0.92µM*
